Holding throughout (test): NCI-60 one-dose screen, 48 h (100 = growth as untreated, 0 = no growth, -100 = all killed)
Common to all, as to settings: 10 µM unless noted

For test [1], the system named is NCI-H23 lung.
Test [2] has as its system NCI-H226 lung.
Test [3] has as its system NCI-H322M lung.
In test [4] the test system is HOP-62 NSCLC.
In test [5] the test system is NCI-H460 lung.
Test [6] has as its system HOP-92 NSCLC.
Test [7] concerns NCI-H522 lung.
Test [8] has as its system A549/ATCC NSCLC.
Test [9] has as its system 786-0 renal.
In test [10] the test system is COLO 205 colon.
For test [11], the system named is DU-145 prostate.
Test [12] concerns K-562 leukemia.
In test [13] the test system is MALME-3M melanoma.
The test system of test [14] is MDA-MB-231 breast.
The subject of test [15] is RXF 393 renal.
Test [16] relates to SF-268 CNS.
Test [17] concerns SF-295 CNS.
In test [18] the test system is SF-539 CNS.
Test [19] relates to UACC-257 melanoma.
Test [20] has as its system M14 melanoma.

This is part of a sample that, as a whole, favours compounds with a hit. Of some 83,000 tested, about 20% had one in any assay.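 Results are percent growth after 48 hours of single-concentration exposure. 100 means growth as in untreated cells, lower positive values show inhibition; negative values down to -100 show cell death.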 Values without a mark were called inactive. Activity calls are given as the source filed them. Rule for the calls: active = growth percent below 10; inactive = the rest.

For the compound `COc1ccc(C(=O)N2NC(=O)/C(=C/c3ccc(F)cc3)N=C2c2ccccc2)cc1`, the growth is 92.2% in [1]; 96.5% in [2]; 92% in test [3]; 99.3% in [4]; 104% in test [5]; 93.7% in test [6]. Moreover, the growth in test [7] was 93.3%; in test [8], 86.4%; in test [9], 78.9%; in test [10], 119%; in test [11] it was 113%; in test [12] it was 94.4%. Moreover, the growth in test [13] was 91.4%; in test [14], 88.1%; in test [15] it was 94.5%; in [16], 105%; in [17], 80.4%; in test [18], 97%. Also, the figures for the growth in test [19] and in [20] were 99.3% and 87.2%, respectively.
`COc1ccccc1CNCCCN1C(=O)c2ccc3c4c(ccc(c24)C1=O)C(=O)N(CCCNCCCCNCCCN)C3=O`: the growth in test [1] was 1.96% (active); in test [2], -59.9% (active); in [3], -4.96% (active); in test [4], -55.2% (active); in test [5] it was -30.2% (active); in [6] it was 5.16% (active). The growth in test [7] was -41.7% (active); in test [8] it was -48.2% (active); in [9], 3.83% (active); in test [10] it was -78.9% (active); in test [11], -92.6% (active); in test [12], -15.1% (active). In addition, the growth was -91.8% (active) in test [13]; 15% in [14]; -66.8% (active) in test [15]; 1.6% (active) in test [16]; 1.52% (active) in [17]; -55.9% (active) in test [18]. In addition, the results for the growth in test [19] and in [20] were -91.1% (active) and -70.8% (active), respectively.
With `CC(C)(C)n1cc(-c2ccnc(NCCNS(=O)(=O)c3ccc(Cl)cc3)c2)c(-c2cccc(O)c2)n1`, the growth was 64.7% in [1]; 67.5% in test [2]; 85.3% in test [3]; 84.9% in test [4]; 28.2% in test [5]; 72% in test [6]. Also, the growth in test [7] is 68%; in test [8], 51.8%; in [9], 54.6%; in test [10], -7.89% (active); in [11] it was 80.6%; in test [12] it was 6.91% (active). Moreover, the growth in test [13] was 64.4%; in [14], 56.6%; in test [15] it was 64.3%; in [16], 54.7%; in test [17], 54.4%; in test [18], 68.1%. The growth in [19] is 64.8%; in test [20], 62.8%.
Turning to `COc1ccc(C2C(C#N)=C(N)Oc3c2ccc2ccccc32)cc1` (stereo not given), the growth is 52.8% in test [1]; 39.4% in [2]; 67.8% in [3]; 37.3% in test [4]; 14.6% in test [5]; 48.4% in test [6]. Besides, the growth in test [7] was 3.93% (active); in test [8], 57.1%; in [9] it was 73.1%; in [10], 91.1%; in [11], 78.4%; in test [12], 19.6%. Also, the growth in test [13] is 47.9%; in test [14] it was 31.2%; in [15], 36.5%; in [16], 50.5%; in test [17] it was 24.2%; in test [18], 25.6%. The growth in test [19] is 75.1%; in test [20] it was 30.2%.
For the compound `O=C(NCCCNc1nccc(-n2ccc3cccnc32)n1)c1c(F)cccc1F`, the growth in [1] was 101%; in [2] it was 99.4%; in test [3], 103%; in test [4], 101%; in test [5], 104%; in test [6], 110%. The growth is 101% in test [7]; 102% in test [8]; 98% in test [9]; 113% in test [10]; 107% in test [11]; 98.7% in test [12]. For the same compound, the growth is 106% in [13]; 95.5% in test [14]; 108% in test [15]; 96.3% in test [16]; 98.4% in [17]; 97.9% in test [18]. Further, the growth in test [19] is 113%; in [20], 102%.
With `COc1ccc(-c2c(N)n[nH]c2-c2cc(OC)c(OC)c(OC)c2)cc1`, the growth in test [1] was 36.9%; in test [2] it was 82.7%; in [3] it was 43.9%; in [4] it was 41.1%; in test [5], 6.89% (active); in [6], 70.1%. Also, the growth is -21.3% (active) in test [7]; 25.9% in test [8]; 33.7% in test [9]; 4.54% (active) in test [10]; 11% in [11]; 19.3% in test [12]. Besides, the growth in test [13] is 39.3%; in test [14], 28%; in test [15] it was -1.72% (active); in test [16], 34.9%; in [17], 12.8%; in test [18], 1.66% (active). In addition, the growth was 59.2% in [19] and 5.82% (active) in [20].
As for `COc1cc(NC(=O)SC2=NCCS2)cc(OC)c1`, the growth is 95% in test [1]; 98.7% in test [2]; 110% in [3]; 108% in [4]; 101% in test [5]; 84.7% in test [6]. For the same compound, the growth in test [7] is 86.4%; in [8], 101%; in [9], 101%; in test [10] it was 109%; in test [11], 101%; in test [12] it was 93.6%. In addition, the growth in [13] is 102%; in test [14], 110%; in test [15] it was 120%; in test [16], 106%; in test [17], 113%; in test [18], 90.6%. Further, the growth in test [19] is 104%; in [20], 103%.
Turning to `COc1cc2c(cc1O)CCN1C[C@@H](CC(C)C)[C@@H](O)C[C@@H]21`, the growth in test [1] was 99.9%; in test [2] it was 96.6%; in test [3], 105%; in test [4] it was 93.5%; in test [5], 116%; in test [6], 63.8%. In addition, the growth was 93.6% in test [7]; 107% in test [8]; 92% in [9]; 127% in test [10]; 111% in [11]; 96% in [12]. Also, the growth is 100% in test [13]; 103% in test [14]; 107% in test [15]; 107% in [16]; 97.4% in [17]; 96.7% in test [18]. Besides, the results for the growth in [19] and in test [20] were 99.5% and 100%, respectively.

(Values after PubChem BioAssay (NCI).)
